{"source": "PubChem BioAssay (Tox21)", "note": "Records with an inconclusive call do not appear. Entries that show only a call come without a potency. The source made the active and inactive calls. Calls come from the whole dose curve; as a rule, active = well fitted cell-killing curve with a large enough effect in the repeat runs; inconclusive = weak or mixed curves; inactive = no such curve, though single readings can be large or run the other way. Potency is the fitted concentration of half-maximal effect."}
{"assay": "qHTS assay for identifying genotoxic compounds that show differential cytotoxicity against isogenic chicken DT40 cell lines with known DNA damage response pathways - Rad54/Ku70 mutant cell line (AID 743015); note: nearly all actives have a fitted effect of over 60% in size", "settings": "DT40 Rad54/Ku70 mutant viability, CellTiter-Glo, 40 h; series mostly up to 66.8 µM", "description": "National Center for Advancing Translational Sciences [NCATS]\nNIH Chemical Genomics Center [NCGC]\nU.S. Environmental Protection Agency [EPA]\nNational Institutes of Environmental Health Sciences [NIEHS]\nNational Toxicology Program [NTP]\nU.S. Food and Drug Administration [FDA]\nDNA repair pathways play a critical role in cellular homeostasis by repairing DNA damage induced by endogenous processes and xenobiotics. Isogenic chicken DT40 cell lines deficient in different DNA repair pathways can be used to identify genotoxic compounds and aid in characterizing the nature of the DNA damage induced. Two DNA repair-deficient cell lines with disrupted genes, Rad54/Ku70 or Rev3, were used to screen the Tox21 10K compound library. Possible genotoxicity was based on the presence of a significant increase in cytotoxicity in one or more of the DNA repair-deficient cell lines compared to that observed in the parental DNA repair-proficient cell line. CellTiter Glo viability assay (Promega, Madison, WI) was used to measure cell viability in these cells after compound treatment. This assay includes the data from the Rad54/Ku70 mutant cell line.\nTox21 Assay Protocol Summary:\n300 DT40 mutant cells in 5 uL/well were dispensed into white, solid-bottom 1536-well plates using a Multidrop Combi (ThermoFisher Scientific, Waltham, MA) dispenser. After the assay plates were incubated at 37 C/5% CO2 for approximately 0.5 hour, 23 nL of compounds dissolved in DMSO, positive controls or DMSO only was transferred into the assay plate by a pintool work station (Kalypsys, San Diego, CA). The assay plates were incubated at 37 C/5% CO2 for 40 hours. After 5 uL per well of CellTiter-Glo reagent was added into each well of the assay plates, the plates were incubated for 30 min at room temperature and the luminescence intensity of the plates was measured using a ViewLux (PerkinElmer, Shelton, CT) plate reader."}
{"smiles": "CC(=O)C(C)O", "note": "(stereo not given)", "Potency": "inactive"}
{"smiles": "CC(O)COC(C)(C)C", "note": "(stereo not given)", "Potency": "inactive"}
{"smiles": "c1ccc2c(CC3=NCCN3)cccc2c1", "Potency": "inactive"}
{"smiles": "Cn1c(=O)c2c(ncn2CCO)n(C)c1=O", "Potency": "inactive"}
{"smiles": "COC(C)(OC)OC", "Potency": "inactive"}
{"smiles": "C=C(C)[C@@H]1CC=C(C)C(=O)C1", "Potency": "inactive"}
{"smiles": "OC[C@H]1O[C@@H](O[C@@H]2[C@@H](CO)O[C@](O)(CO)[C@H]2O)[C@H](O)[C@@H](O)[C@H]1O", "Potency": "inactive"}
{"smiles": "O=C(CCCCC(=O)Nc1c(I)cc(I)c(C(=O)O)c1I)Nc1c(I)cc(I)c(C(=O)O)c1I", "Potency": "inactive"}
{"smiles": "c1ccc(B(c2ccccc2)c2ccccc2)cc1", "Potency": "inactive"}
{"smiles": "Nc1nnnn1-c1ccccc1", "Potency": "inactive"}
{"smiles": "CC(=O)CC(=O)Nc1ccc(C)cc1C", "Potency": "inactive"}
{"smiles": "CC(=O)O[Si](C)(OC(C)=O)OC(C)=O", "Potency": "inactive"}
{"smiles": "Nc1nc(-c2ccccc2)c(Br)c(=O)[nH]1", "Potency": "inactive"}
{"smiles": "CC(C)C1OCCN1CCOC(=O)NCCCCCCNC(=O)OCCN1CCOC1C(C)C", "note": "(stereo not given)", "Potency": "inactive"}
{"smiles": "Cc1cc(-c2ccccc2)nnc1NCCN1CCOCC1", "Potency": "inactive"}
{"smiles": "CCO[Si](CC)(OCC)OCC", "Potency": "inactive"}
{"smiles": "O=C(Cl)c1ccccc1[N+](=O)[O-]", "Potency": "inactive"}
{"smiles": "C=CC(=O)OCC1CCCO1", "note": "(stereo not given)", "Potency": "inactive"}
{"smiles": "CC(O)CC(C)O", "note": "(stereo not given)", "Potency": "inactive"}
{"smiles": "O=NN(CCCl)C(=O)NC1CCCCC1", "Potency": "inactive"}
{"smiles": "O=[N+]([O-])c1c(Cl)cc(Cl)cc1Cl", "Potency": "inactive"}
{"smiles": "CCNC(=O)NCc1cccc(Cl)c1", "Potency": "inactive"}
{"smiles": "O=C(O)[C@H](O)c1ccccc1", "Potency": "inactive"}
{"smiles": "CC(C)Cn1cnc2c1c(=O)n(C)c(=O)n2C", "Potency": "inactive"}
{"smiles": "O=Cc1cc2ccccc2o1", "Potency": "inactive"}
{"smiles": "C#CCN[C@@H]1CCc2ccccc21", "Potency": "inactive"}
{"smiles": "CCCCCCC1(C)CCC(=O)O1", "note": "(stereo not given)", "Potency": "inactive"}
{"smiles": "CCO", "Potency": "inactive"}
{"smiles": "O=S(=O)(O)c1ccc2c(N=Nc3ccc(S(=O)(=O)O)c4ccccc34)c(O)c(S(=O)(=O)O)cc2c1", "activity change, negative = cytotoxicity": "0.0993% [at 8.55 µM] (inactive)"}
{"smiles": "CC(C)CCOC(=O)c1ccccc1", "Potency": "inactive"}
{"smiles": "CN(C)CCN(C)CCO", "Potency": "inactive"}
{"smiles": "CN(C)C(C)(C)CO", "Potency": "inactive"}
{"smiles": "CC/C(C)=N\\O[Si](C)(O/N=C(\\C)CC)O/N=C(\\C)CC", "Potency": "inactive"}
{"smiles": "CC(=O)O[C@@H]1CC2CCC1(C)C2(C)C", "note": "(stereo not given in full)", "Potency": "inactive"}
{"smiles": "CCCCOCC(C)O", "note": "(stereo not given)", "Potency": "inactive"}
{"smiles": "C[C@@H](O)C(=O)O", "Potency": "inactive"}
{"smiles": "Cc1cccc(Cl)c1", "Potency": "inactive"}
{"smiles": "COS(=O)(=O)O", "Potency": "inactive"}
{"smiles": "OCC1CCC(CO)CC1", "note": "(stereo not given)", "Potency": "inactive"}
{"smiles": "COc1ccc2c(c1)c1c3n2CCN(C)C3=NCC1", "Potency": "23.7 µM (active)"}
